# PubChem BioAssay (NCI)
# This is part of a sample that, as a whole, favours compounds with a hit. Of some 83,000 tested, about 20% had one in any assay.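 Percent growth is the endpoint: 0 to 100 indicates growth inhibition (40 means 60% inhibition), 0 means no net growth, and negative values indicate cell death.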 Unmarked numbers belong to inactive results. Calls of active or inactive are those of the source.
# Test system: NCI/ADR-RES ovarian
# Assay: NCI-60 one-dose screen, 48 h (100 = growth as untreated, 0 = no growth, -100 = all killed)
# Settings: 10 µM unless noted
# Description: Growth inhibition of the NCI/ADR-RES human […] tumor cell line is measured as a screen for anti-cancer activity. Cells are grown in 96 well plates and exposed to the test compound for 48 hours. Compounds are tested at a single concentration, which is 10^-5 M for most compounds. The reported endpoint is percent growth (GI% or GIPRCNT), where numbers from 0 - 100% represent growth inhibition, and numbers from -100% - 0 represent cell death. For example, a value of 40 represents 60% growth inhibition. A value of 0 means no net growth occurred over the course of the experiment. A value of -40 indicates 40% of cells at the beginning of the experiment died by the end of the experiment. A value of -100 means all cells are dead at the end of the experiment.
# NCI-60 Human Tumor Cell Lines Screen was performed using the standard one-dose NCI protocol, which is described in more detail at https://dtp.cancer.gov/discovery_development/nci-60/default.htm.
# Compounds with GIPRCNT values below 10 were considered active. Activity score was based on GIPRCNT using the following formula: […]
# Score is 0 for GIPRCNT values of 100 or above, 50 for GIPRCNT values of 0, and 100 for GIPRCNT values of -100.
row,Structure (SMILES),growth
1,CCc1ccc(CCC(=O)Nc2ncc(Cc3cc(Cl)ccc3Cl)s2)o1,-3.44% (active)
2,COc1ccc(N2CCC(=S)NC2=S)cc1,103%
3,COc1ccc(Cn2cc(C(=O)N=Nc3c(O)[nH]c4c(C)cccc34)nn2)cc1,71.2%
4,N#Cc1ccc(O)c(C2=NCC(Cc3ccccc3)O2)c1 (stereo not given),0.317% (active)
5,O=C(/C=C/c1ccc(Oc2ccc(Br)cc2)cc1)c1ccc(Br)cc1,98.1%
6,COC(=O)c1c2c(c(C)[n+]([O-])c1C)C(=O)C(NCc1ccc(OC)cc1)=CC2=O,10.1%
7,CC(=O)c1sc2sc(C(C)=O)c(C)c2c1C,95.6%
8,NS(=O)(=O)c1ccc(-c2cc(-c3nnc(SCC(=O)Nc4ccc(C(=O)/C=C/c5ccc(Cl)cc5)cc4)n3-c3ccccc3)c3ccccc3n2)cc1,103%
9,C=CCOC(=O)C1=C(C)N(CC)C(=O)NC1c1c(Cl)n(C)c2ccccc12 (stereo not given),94.1%
10,COc1ccc(-c2nc(-c3cn(C)c4ncccc34)cs2)cc1,3.69% [100 µM] (active)
11,O=C(Nc1ncc(Cc2cc(C(F)(F)F)ccc2Cl)s1)c1cccs1,29.7%
12,Cc1cccc2c1C[C@@]1(C2=O)C(c2ccc(C(C)(C)C)cc2)=NOS1=O (stereo not given in full),86%
13,C#CCOc1cccc(-c2ncnc3cc(NC(=O)C=C)ccc23)c1,53.5%
14,O=S(=O)(NCCNc1nccc(-c2c(-c3ccc(F)c(O)c3)nc3sccn23)n1)c1ccc(F)cc1,92.6%
15,O=C1Nc2ccccc2/C1=C/c1cccn1C(=O)c1ccc(Cl)s1,74.3%
16,Fc1cccc(-c2ccc3c(c2)C2(CCNCC2)CN3)c1,95.5%
17,O=C(O)/C=C/C(=O)Nc1cccc(Cn2nnc3cc(Cl)c(Cl)cc32)c1,106%
18,Nc1nc(NC(=O)Nc2ccc(C(=O)O)cc2)nn1-c1ccc(S(N)(=O)=O)cc1,103%
19,CCOC(=O)C1=C(C)/C(=C\c2[nH]c(C)c(C(=O)OCC)c2C)N=C1C,88.9%
20,FC(F)(F)c1ccc(Cn2cc(CSc3nc4ccccc4s3)nn2)cc1,95.7%

row,Structure (SMILES),growth
1,O=C1c2ccccc2C(=O)c2c1c(C(=O)NCc1ccccc1)c1ccccn21,103%
2,O=C1Nc2ccccc2C1(c1c[nH]c2ccccc12)c1c[nH]c2ccccc12,27.1%
3,Nc1ncnc2c1N=C(c1ccc3c(c1)OCO3)CC(c1cccc(Nc3ccnc4cc(C(F)(F)F)ccc34)c1)N2 (stereo not given),88.3%
4,COc1ccc2c(c1)/C(=N/c1n[nH]c(=S)s1)C(=O)N2,94%
5,CS(=O)(=O)c1nnc(-c2ccccc2)s1,104%
6,O=C(NC1CC(F)C1)c1cc2cccnc2n1-c1ccc(Cl)c(Cl)c1 (stereo not given),90.1%
7,CN(CCC(=O)c1ccccc1)CCC(=O)c1ccccc1,86.5%
8,C[C@H](C(=O)N(CCc1ccc(Cl)c(Cl)c1)Cc1cncs1)[C@@H]1CC[C@H](C[C@H](C)n2cc(CN3CCC(c4ccc(Cl)cc4)CC3)nn2)O1,105%
9,CSc1nc(C)c([N+](=O)[O-])c(N)n1,102%
10,CC1(C)[C@@H](O[C@@H]2OC[C@@H](O[C@@H]3O[C@H](CO)[C@@H](O)[C@H](O)[C@H]3O[C@@H]3OC[C@@H](O)[C@H](O)[C@H]3O)[C@H](O)[C@H]2O[C@@H]2O[C@H](CO)[C@@H](O)[C@H](O)[C@H]2O)CC[C@]2(C)[C@H]3CC[C@]45OC[C@@]6(CC[C@](C)(C=O)C[C@H]64)[C@H](O)C[C@@]5(C)[C@]3(C)CC[C@@H]12,-21.7% (active)
11,CCCn1cnc2c(c1=N)C(c1ccc(F)cc1)c1sc3c(F)cccc3c1O2 (stereo not given),31.1%
12,CN(C)c1ccc(/C=C(\C#N)c2cc3ccccc3[nH]2)cc1,10.8%
13,Cc1ccc(S(=O)(=O)N2CCC(=O)c3ccccc32)cc1,72.6%
14,CC[N+]1(CC)CC[N+]2(CCCC(C)CC2)CC1 (stereo not given),111%
15,C=C(C)[C@@H]1CCC[C@]2(C(=O)N3CCN(C)CC3)CC[C@]3(C)[C@@H](CC[C@@H]4[C@@]5(C)CC/C(=N\NC(=O)c6ccncc6)C(C)(C)[C@@H]5CC[C@]43C)[C@@H]12,99.3%
16,COc1ccc2cc(-c3ccnc4c(N=Nc5ccc(Cl)cc5)c(N)nn34)ccc2c1,94.5%
17,Oc1c(CN2CCOCC2)cc(COCc2ccccc2)c2cccnc12,7.42% (active)
18,CCN1C(=O)N(CC)C2C1NN=c1s/c(=C\c3ccc[nH]3)c(=O)n12 (stereo not given),8.11% (active)
19,Cc1ccc(S(=O)(=O)OCCCOS(=O)(=O)c2ccc(C)cc2)cc1,116%
20,O=C1/C=C/[C@@H](O)[C@@H]2C[C@@H](O)C[C@H]2/C=C/CCC[C@H](CCO)O1,5.98% (active)
